Results filed as inconclusive are left out. Some structures have more than one record in an assay (separate samples or runs), and their calls can disagree. Activity calls are given as the source filed them. Calls follow the shape of the dose curve; as a rule, active = well fitted curve in the direction sought with a large enough effect; inconclusive = small, poorly fitted or top-dose-only effect, or another doubt; inactive = no such curve, though single readings can be large; an effect the other way counts as inactive or inconclusive.
What was measured:
Hek293T = assay: Primary qHTS to identify gynecologic anti-cancer compounds using libraries of approved drugs and bioactive compounds (AID 1345084); conditions: Gynecologic cancer cell panel viability, ATPlite luminescence, 48 h, control line for the selectivity index; series mostly up to 57.5 µM; also: nearly all actives have a fitted effect of over 55% in size
In short: (§1)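 In this quantitative HTS, cell killing is estimated from loss of ATP-dependent luciferase light. Cells see five compound concentrations over a 48 h exposure.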

JEG-3 = assay: as above; conditions: Gynecologic cancer cell panel viability, ATPlite luminescence, 48 h; series mostly up to 57.5 µM
In short: as §1

OV90 = assay: as above; conditions: Gynecologic cancer cell panel viability, ATPlite luminescence, 48 h; series mostly up to 57.5 µM
In short: as §1

PA-1 = assay: as above; conditions: Gynecologic cancer cell panel viability, ATPlite luminescence, 48 h; series mostly up to 57.5 µM
In short: as §1

SKOV3 = assay: as above; conditions: Gynecologic cancer cell panel viability, ATPlite luminescence, 48 h; series mostly up to 57.5 µM
In short: as §1

Tov-21-G = assay: as above; conditions: Gynecologic cancer cell panel viability, ATPlite luminescence, 48 h; series mostly up to 57.5 µM
In short: as §1

Tov112D = assay: as above; conditions: Gynecologic cancer cell panel viability, ATPlite luminescence, 48 h; series mostly up to 57.5 µM
In short: as §1

[1] = Drug repurposing screens with cells derived from glioblastoma tumor samples (AID 1345199); conditions: GBM patient neurospheres viability, ATP luminescence, 48 h; also: nearly all actives have a fitted effect of over 40% in size
In short: (§2)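 Primary testing used CD133+ neurospheres from four GBM patients, seven concentrations, 48 h exposure and ATP-based viability; confirmation added three slower-growing patient lines.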

astro = assay: as above; conditions: viability, ATP luminescence, 48 h; series mostly up to 45.9 µM
In short: as §2

[2] = at 45.9 µM (top of the series), tumour line B
[3] = at 45.9 µM (top of the series), tumour line D
[4] = at 46 µM (top of the series), tumour line A
[5] = at 46.1 µM (top of the series), tumour line C
[6] = at 20 µM (top of the series), tumour line C
[7] = at 91.6 µM (top of the series), tumour line B
[8] = at 91.6 µM (top of the series), tumour line D
[9] = at 99.2 µM (top of the series), tumour line C
[10] = at 21.2 µM (top of the series), tumour line B
[11] = at 21.2 µM (top of the series), tumour line D
% is scaled to controls: 0 for no effect and ±100 for the full control effect; potency is read from the fitted curve at half-maximal effect.

NC(Cc1ccc(Cl)cc1)C(=O)O (configuration not stated)
inactive: activity change, negative = cytotoxicity (Hek293T) 0.47% [at 0.462 µM] | activity change, negative = cytotoxicity (JEG-3) 1.83% [at 0.462 µM] | activity change, negative = cytotoxicity (OV90) -16.1% [at 0.462 µM] | activity change, negative = cytotoxicity (PA-1) -4.76% [at 0.462 µM] | activity change, negative = cytotoxicity (SKOV3) 0.0141% [at 0.462 µM] | activity change, negative = cytotoxicity (Tov-21-G) 11.9% [at 0.462 µM] | activity change, negative = cytotoxicity (Tov112D) 2.14% [at 0.462 µM] | activity, negative = cell killing [1, 2] -4.29% | activity, negative = cell killing [1, 3] -0.449% | activity, negative = cell killing [1, 4] -31.7% | activity, negative = cell killing [1, 5] 0.887%

NC/C=C/C(=O)O
inactive: Potency (Hek293T) | Potency (JEG-3) | Potency (OV90) | Potency (PA-1) | Potency (SKOV3) | Potency (Tov-21-G) | Potency (Tov112D) | activity, negative = cell killing [1, 2] -2.84% | activity, negative = cell killing [1, 3] -13.4% | activity, negative = cell killing [1, 4] -7.07% | activity, negative = cell killing [1, 5] -22.1%

O=C1CC2(CCCC2)CC(=O)N1CCCCN1CCN(c2ncccn2)CC1
inactive: Potency (Hek293T) | Potency (JEG-3) | Potency (OV90) | Potency (PA-1) | Potency (SKOV3) | Potency (Tov-21-G) | Potency (Tov112D) | activity, negative = cell killing [1, 2] -25.4% | activity, negative = cell killing [1, 5] -16.7%
active: Potency ([1]; tumour line A) 5.01 µM

NC(=O)c1ncn([C@@H]2O[C@H](CO)[C@@H](O)[C@H]2O)c1O
inactive: Potency (Hek293T) | Potency (JEG-3) | Potency (OV90) | Potency (PA-1) | Potency (SKOV3) | Potency (Tov-21-G) | Potency (Tov112D) | activity, negative = cell killing [1, 2] -12.1% | activity, negative = cell killing [1, 3] 11.4% | activity, negative = cell killing [1, 4] -0.128% | activity, negative = cell killing [1, 5] -22.4%

CCCCNc1ccc(C(=O)OCCN(C)C)cc1
inactive: Potency (Hek293T) | Potency (JEG-3) | Potency (OV90) | Potency (PA-1) | Potency (SKOV3) | Potency (Tov-21-G) | Potency (Tov112D) | activity, negative = cell killing [1, 6] -9.33%
active: Potency ([1]; tumour line A) 14.1 µM

CN(C)CCN(Cc1cccs1)c1ccccn1
active: Potency ([1]; tumour line A) 8.91 µM
inactive: Potency (Hek293T) | Potency (JEG-3) | Potency (OV90) | Potency (PA-1) | Potency (SKOV3) | Potency (Tov-21-G) | Potency (Tov112D) | activity, negative = cell killing [1, 2] -18%

CN(C)C(=O)Oc1cccc([N+](C)(C)C)c1
inactive: Potency (Hek293T) | Potency (JEG-3) | Potency (OV90) | Potency (PA-1) | Potency (SKOV3) | Potency (Tov-21-G) | Potency (Tov112D) | activity, negative = cell killing [1, 2] -0.104% | activity, negative = cell killing [1, 3] 10.8% | activity, negative = cell killing [1, 4] -24.8% | activity, negative = cell killing [1, 5] -4.3%

CCCCOCCOCCOCc1cc2c(cc1CCC)OCO2
active: Potency ([1]; tumour line A) 31.6 µM
inactive: Potency (Hek293T) | Potency (JEG-3) | Potency (OV90) | Potency (PA-1) | Potency (SKOV3) | Potency (Tov-21-G) | Potency (Tov112D) | activity, negative = cell killing [1, 2] -4.83% | activity, negative = cell killing [1, 3] 11.7% | activity, negative = cell killing [1, 5] -0.263% | activity, negative = cell killing [1, 7] -11.5% | activity, negative = cell killing [1, 8] -27.9% | activity, negative = cell killing [1, 9] 13.4%

CC(=O)OC(C)C[N+](C)(C)C (configuration not stated)
inactive: Potency (Hek293T) | Potency (JEG-3) | Potency (OV90) | Potency (PA-1) | Potency (SKOV3) | Potency (Tov-21-G) | Potency (Tov112D) | activity, negative = cell killing [1, 6] 12% | activity, negative = cell killing [1, 10] 6.44% | activity, negative = cell killing [1, 11] -7.66% | activity, negative = cell killing ([1]; at 21.3 µM (top of the series), tumour line A) -14.4% | Potency (astro)

Cc1cc(C)c(/C=C2\C(=O)Nc3ccccc32)[nH]1
inactive: Potency (Hek293T) | Potency (JEG-3) | Potency (OV90) | Potency (PA-1) | Potency (SKOV3) | Potency (Tov-21-G) | Potency (Tov112D) | activity, negative = cell killing [1, 2] -6.6%
active: Potency ([1]; tumour line A) 31.6 µM

NCCCNCCSP(=O)(O)O
inactive: activity change, negative = cytotoxicity (Hek293T) -0.973% [at 11.6 µM] | activity change, negative = cytotoxicity (JEG-3) -0.217% [at 11.6 µM] | activity change, negative = cytotoxicity (OV90) -0.281% [at 11.6 µM] | activity change, negative = cytotoxicity (PA-1) 1.25% [at 11.6 µM] | activity change, negative = cytotoxicity (SKOV3) 19.8% [at 11.6 µM] | activity change, negative = cytotoxicity (Tov-21-G) -2.2% [at 11.6 µM] | activity change, negative = cytotoxicity (Tov112D) 1.24% [at 11.6 µM] | activity, negative = cell killing [1, 2] -11.7% | activity, negative = cell killing [1, 3] -3.44% | activity, negative = cell killing [1, 4] -3.51% | activity, negative = cell killing [1, 5] 0.364%

CCN(CC)CCOCCOC(=O)C1(c2ccccc2)CCCC1
inactive: Potency (Hek293T) | Potency (JEG-3) | Potency (OV90) | Potency (PA-1) | Potency (SKOV3) | Potency (Tov-21-G) | Potency (Tov112D) | activity, negative = cell killing [1, 5] -28.4%
active: Potency ([1]; tumour line A) 2.24 µM | Potency ([1]; tumour line D) 12.6 µM

Cc1cccc(C)c1NC(=O)C(C)N (configuration not stated)
inactive: Potency (Hek293T) | Potency (JEG-3) | Potency (OV90) | Potency (PA-1) | Potency (SKOV3) | Potency (Tov-21-G) | Potency (Tov112D) | activity, negative = cell killing [1, 6] 6.4% | activity, negative = cell killing [1, 10] -16.9% | activity, negative = cell killing [1, 11] 1.82%

NC(=Nc1ccccc1)Nc1ccccc1
active: Potency ([1]; tumour line A) 25.1 µM
inactive: Potency (Hek293T) | Potency (JEG-3) | Potency (PA-1) | Potency (SKOV3) | Potency (Tov-21-G) | Potency (Tov112D) | activity, negative = cell killing [1, 2] -2.03% | activity, negative = cell killing [1, 3] -11.9% | activity, negative = cell killing [1, 5] 5.57% | activity, negative = cell killing [1, 7] -24.2% | activity, negative = cell killing [1, 8] -23% | activity, negative = cell killing [1, 9] 19%
14.1 µM (active) and inactive: Potency (OV90)

CN(C)[C@@H]1C(=O)C(C(N)=O)=C(O)[C@@]2(O)C(=O)C3=C(O)c4c(O)ccc(Cl)c4[C@@H](O)[C@H]3C[C@@H]12
inactive: Potency (Hek293T) | Potency (JEG-3) | Potency (OV90) | Potency (PA-1) | Potency (SKOV3) | Potency (Tov-21-G) | Potency (Tov112D) | activity, negative = cell killing [1, 2] -11.7% | activity, negative = cell killing [1, 3] -27% | activity, negative = cell killing [1, 5] -29.4%
